Laboratory results as given in PubChem BioAssay AID588850 (Sanford-Burnham Center for Chemical Genomics, 2011).
“And” between values parts separate entries of the source, which are not always exact repeats. Identical values can stand only once. About 3,100 (0.86%) of roughly 360,000 compounds were called active.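 How the source made its calls: active means at least 50% inhibition at 5 µM, scaled per plate between neutral and stimulator controls; inactive means the rest.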 For the sample, actives were picked, then their nearest neighbours and some compounds at random.

test: NF-kB reporter blockers in CF airway cells – cell-based, GFP fluorescence, uHTS, primary screen (AID 588850); settings: KKLEB NF-kB-GFP reporter, PAF-induced, GFP fluorescence overnight; at 5 µM; stronger effect = higher value;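 further: PAF is a Pseudomonas aeruginosa culture filtrate used as stimulus; plate controls were PAF-stimulated DMSO wells for no effect and unstimulated DMSO wells for full effect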

Row | SMILES | inhibition
1 | CCN(CC)CCn1c(/N=C/c2cc(Br)ccc2O)nc2ccccc21 | 2.3% (inactive)
2 | COc1ccc(C(CCN(Cc2ccc(OC)c(OC)c2)C(=O)CCl)c2ccccc2)cc1 (stereo not given) | 82.6% (active)
3 | CN(CCc1ccccn1)S(=O)(=O)c1ccc2c3c(cccc13)C(=O)N2 | 5.4% (inactive)
4 | COc1ccc(CC(=O)c2ccc(O)cc2O)cc1OC | -7.8% (inactive)
5 | COc1ccc(C2=Nn3c(nnc3-c3ccccc3OC)SC2)cc1OC1CCCC1 | 68.4% (active)
6 | Cc1ccc(-n2cc(CN(C)Cc3nccn3C)c(-c3cccc(C)c3)n2)cc1 | 28.4% (inactive)
7 | Cn1cc(C2OC(=O)c3ccccc32)c2ccccc21 (stereo not given) | 41.4% (inactive)
8 | Oc1c(Cl)cc(Cl)c(Cl)c1Cc1c(O)c(Cl)cc(Cl)c1Cl | 65.4% (active)
9 | COc1cccc(NC(=O)COC(=O)c2ccc3ccccc3n2)c1 | 3.6% (inactive)
10 | COCCCNC(=S)N1CCN(c2nc(-c3cccc(OC)c3)cs2)CC1 | -8.2% (inactive)
11 | COCCCNc1ccn2nc(-c3ccc(CC(C)C)cc3)cc2n1 | -77.9% (inactive)
12 | COc1ccc(N(C(=O)c2snc(C(N)=O)c2N)C(C(=O)NC2CCCC2)c2ccco2)cc1OC (stereo not given) | 6.4% (inactive)
13 | NNc1cccc(C=Cc2ccccc2)cc1=O | 3.8% (inactive)
14 | NCCCCC(C(=O)O)N(C(=O)OCc1ccccc1)C(=O)OCc1ccccc1 (stereo not given) | 1.1% (inactive)
15 | O=C(Nc1ccc(Br)c2cccnc12)c1ccc(Cn2cc([N+](=O)[O-])cn2)o1 | 14.3% (inactive)
16 | O=C(CNC(=O)c1ccccc1)NCC(=O)OCc1ccc(Cl)cc1 | -4.1% (inactive)
17 | Cc1ccc2c(c1)N(CC(=O)N1CCCc3ccccc31)C(=O)C(C)O2 (stereo not given) | 7.2% (inactive)
18 | Cc1ccc(CNC(=O)c2ccc(CS(=O)Cc3cccc(Cl)c3)o2)cc1 (stereo not given) | 1.3% (inactive)
19 | NC(=O)COc1ccccc1C(=O)NC12CC3CC(CC(C3)C1)C2 | 3.5% (inactive)
20 | O=C(CNC(=O)N1CC(=O)Nc2ccccc21)Nc1ccc(Br)cc1F | -4.5% (inactive)
21 | CC[C@]1(O)CC2CN(CCc3c([nH]c4ccccc34)[C@@](C(=O)OC)(c3cc4c(cc3OC)N(C=O)[C@H]3[C@@](O)(C(=O)OC)[C@H](OC(C)=O)[C@]5(CC)C=CCN6CC[C@]43[C@@H]65)C2)C1 (stereo not given in full) | 53.6% (active)
22 | CCOC(=O)c1c(C)[nH]c2c1-c1ccccc1C(=O)C2=O | 86.7% (active)
23 | COC(=O)c1ccc(NC(=O)CSc2nncn2-c2cccnc2)cc1 | -0.4% (inactive)

Row | SMILES | inhibition
24 | O=C(CSCc1ccccc1)Nc1ccccc1 | -2.5% (inactive)
25 | CC1(C(=O)NS(=O)(=O)c2ccccc2)CCN1C(=O)C/C=C/c1ccccc1 (stereo not given) | 0.3% (inactive)
26 | C#C[C@]1(O)CC[C@H]2[C@@H]3CCC4=CC(=O)CC[C@@H]4[C@H]3CC[C@@]21CC | 3.1% (inactive) and 6.1% (inactive)
27 | CCOC(=O)c1nnn2c3ccccc3c(=O)n(C)c12 | -25.2% (inactive)
28 | Cc1ccc(C2=CSC3=NS(=O)(=O)CCN23)cc1C | 6.1% (inactive)
29 | O=C(Cc1ccc(Cl)c(Cl)c1)Nc1ccc(SC(F)F)cc1 | 60.8% (active)
30 | CC(C)OC(=O)c1sc2nc3c(cc2c1N)C(=O)CCC3 | -15% (inactive)
31 | O=C(O)C1CCCN(CCC=C(c2ccccc2)c2ccccc2)C1 (stereo not given) | 9.2% (inactive)
32 | COC(=O)C1=C(C)N(C)C(=O)NC1c1ccc([N+](=O)[O-])o1 (stereo not given) | 1.5% (inactive)
33 | Cc1ccccc1C(CC(=O)c1cccs1)C(C#N)C#N (stereo not given) | 83.8% (active)
34 | O=C1/C(=C\c2ccc([N+](=O)[O-])cc2)CS(=O)(=O)C/C1=C/c1ccc([N+](=O)[O-])cc1 | 98.2% (active)
35 | COc1ccc(-c2cc(C(=O)n3cnc4ccccc43)c3ccccc3n2)cc1 | 5.5% (inactive)
36 | O=C(Nc1ccc2oc(-c3ccc4ccccc4c3)nc2c1)c1cccs1 | 51.3% (active)
37 | Cc1ccc([C@H]2C[C@H](O)[C@@H](n3cc(COC(=O)c4ccccc4)nn3)CN2C(=O)C2CCCCC2)cc1 | 1.3% (inactive)
38 | Cc1nc(C(F)(F)F)ccc1C(=O)N1CCC1(C)C(=O)NS(=O)(=O)c1ccc(F)cc1F (stereo not given) | 0.2% (inactive)
39 | CC(=O)Nc1ccc(NC(=O)C(C)OC(=O)c2ccccc2C(=O)c2ccc(Cl)c([N+](=O)[O-])c2)cc1 (stereo not given) | 81.1% (active)
40 | Cc1ccc(NC(=O)NC(=O)CSc2nnc(-c3ccc(OC(F)F)cc3)n2N)c(C)c1 | -26.2% (inactive)
41 | O=C(O)Cc1ccc(NCc2ccccc2Cl)cc1 | -14.4% (inactive)
42 | CCOC(=O)C(C(=O)c1ccccc1)C(c1ccccc1)c1nccc2ccccc12 (stereo not given) | 50.6% (active)
43 | COc1ccc(-c2cc(C(=O)N(C)Cc3ccc(OC)c(OC)c3OC)c3ccccc3n2)cc1OC | 27% (inactive)
44 | O=C(c1ccc(Cl)c(S(=O)(=O)N2CCCCCC2)c1)N1CCN(c2ccc(O)cc2)CC1 | 2.4% (inactive)
45 | Cc1cccc2sc(N(CCCN(C)C)C(=O)CCS(=O)(=O)c3ccccc3)nc12 | 85.7% (active)
46 | O=C(Nc1cccc2ccccc12)c1[nH]c(-c2ccccc2)c2c1C(=O)N(C1CC1)C2=O | 63.7% (active)

Row | SMILES | inhibition
47 | CCCNC(=O)c1c(Cl)cnn1-c1ccc(C)cc1 | 9.5% (inactive)
48 | O=C1OC(Oc2ccc(Br)cc2)(c2ccccc2)c2ccccc21 (stereo not given) | 50.3% (active)
49 | CCn1c(SCC(=O)Nc2ccccc2F)nc2c(c1=O)SC(C)C2 (stereo not given) | 6.5% (inactive)
50 | C=CCN(c1ccc(C(N)=O)cc1)S(C)(=O)=O | -12% (inactive)
51 | COc1cccc(CCNC(=O)COc2cccc3c2OC(C)(C)C3)c1 | 17.3% (inactive)
52 | O=C(Nc1ccc(-n2cccn2)cc1)C1CCN(Cc2ccsc2)CC1 | 9.7% (inactive)
53 | O=C(CSc1ncnc2scc(-c3ccccc3)c12)NCc1ccc2c(c1)OCO2 | 13.3% (inactive)
54 | CC1C(=O)Nc2ccccc2N1C(=O)c1c(F)cccc1F (stereo not given) | -2.1% (inactive)
55 | O=C(Nn1cc(C(=O)N2CCN(c3ccccc3F)CC2)c2ccccc2c1=O)c1cnccn1 | -8.3% (inactive)
56 | COC(=O)/C=C\C(=O)Nc1cccc([N+](=O)[O-])c1 | 92.2% (active)
57 | C[C@@H]1Cn2cnc(C(=O)Nc3ccc(CNC(=O)OC(C)(C)C)cc3)c2C(=O)N1 | -14.7% (inactive)
58 | S=c1[nH]nc(-c2ccco2)n1/N=C/c1ccc(Br)s1 | 5.5% (inactive)
59 | COC(=O)Cc1c(O)ccn(Cc2cccc(C(F)(F)F)c2)c1=O | -7.8% (inactive)
60 | O=Cc1c(NCCc2cccc(F)c2)c2ccccc2[nH]c1=O | 5% (inactive)
61 | Cc1ccc(NC(=S)Nc2ncccc2C)c(C)c1 | -2.7% (inactive)
62 | O=C(c1ccc(Cl)c([N+](=O)[O-])c1)N1CCN(c2ccccc2)CC1 | -1.9% (inactive)
63 | Cc1nc2ccccn2c(=O)c1NC(=O)c1ccc(Br)o1 | 11.6% (inactive)
64 | CN1CCN(c2ccc(NC(=O)c3cc(Cl)c4c(c3)OCCO4)cc2)CC1 | -18.8% (inactive)
65 | CCC(C)[C@H]1COCCS(=O)(=O)N1Cc1ccc(C)cc1 (stereo not given in full) | -9.6% (inactive)
66 | CCOC(=O)c1c(C)oc2cc(Br)c(OCC(N)=O)cc12 | -3.8% (inactive)
67 | Cc1cc(C)n(CC(C)NCc2c(C(=O)N3CCOCC3)nc3c(C)cccn23)n1 (stereo not given) | -0.6% (inactive)
68 | CN(C(=O)CCN1C(=O)/C(=C/c2ccccc2F)SC1=S)C1CCS(=O)(=O)C1 (stereo not given) | -14.9% (inactive)
69 | Nc1[nH][nH]c(=O)c1N=Nc1ccc2c(c1)OCO2 | -6.6% (inactive)

Row | SMILES | inhibition
70 | CCCCn1c(N)c(N(CC(C)C)C(=O)c2ccc(-n3c(C)ccc3C)cc2)c(=O)[nH]c1=O | 14.1% (inactive)
71 | O=C(COc1ccc(-n2cnnn2)cc1)Nc1ccccc1Cl | -3.5% (inactive)
72 | COC(=O)C1=C(C)NC2=C(C(=O)c3ccccc32)C1c1ccc(-c2ccc(C(=O)O)cc2)o1 (stereo not given) | 76.6% (active)
73 | NS(=O)(=O)c1ccc(N=Cc2ccc(Br)s2)cc1 | 2.4% (inactive)
74 | CC(=O)Oc1c(C(=O)c2nnc(C)o2)c(=O)n(Cc2ccccc2)c2ccccc12 | 50.9% (active)
75 | Cc1ccc(C2(C)NC(=O)N(CC(=O)Nc3ccccc3C(=O)N3CCCCC3)C2=O)cc1 (stereo not given) | -4.5% (inactive)
76 | COc1ccc(-c2cc(C(=O)NCCCN3CCCC3=O)c3ccccc3n2)cc1OC | -14% (inactive)
77 | CC(C)C(C)(C#N)NC(=O)CSc1nc2scc(-c3ccccc3)c2c(=O)[nH]1 (stereo not given) | 9% (inactive)
78 | CCn1ncc(Br)c1C(=O)Nc1cc(C)ccc1F | 4.3% (inactive)
79 | CCCCn1ccnc1C(=O)c1cccc(S(=O)(=O)N2c3ccccc3CC2C)c1 (stereo not given) | 2.6% (inactive)
80 | C=CCN1C(=O)C(Cc2ccc(OCC)cc2)SC1=Nc1ccc(C(=O)O)cc1 (stereo not given) | 4.1% (inactive)
81 | CCCCCC(=O)N1C[C@H](O)[C@@H](n2cc(COC(=O)c3ccccc3)nn2)C[C@@H]1c1ccc(C)cc1 | -3.3% (inactive)
82 | COc1ccc(NC(=O)/C(C#N)=C\c2cc(OC)c(OCc3ccc(C(=O)O)cc3)cc2Br)cc1 | -82.3% (inactive)
83 | CCOC(=O)C(=Cc1ccccc1)C(=O)c1ccccc1 | 66.7% (active)
84 | Cc1ccc(COc2ccc(/C=N/NC(=O)CN3CCCCC3)cc2)cc1 | -24.1% (inactive)
85 | CCOC(=O)CSc1nnc(NC(=O)c2cccc(S(=O)(=O)N3CCCCC3)c2)s1 | 5.1% (inactive)
86 | O=c1c2cc(Br)ccc2nc(-c2cccc(Cl)c2)n1O | -1.4% (inactive)
87 | CCOC(=O)C1=CCC2C(=O)N(Cc3ccccc3)C(=O)C12 (stereo not given) | -1.4% (inactive)
88 | Cc1nn(-c2ccccc2)c(C)c1/C=N/NC(=O)CSc1nc2ccccc2c(=O)n1-c1ccccc1 | 23.3% (inactive)
89 | CC(C)NS(=O)(=O)c1ccc(CCC(=O)N2CCOCC2)cc1 | 5% (inactive)
90 | COc1cccc(OC)c1C(=O)Nc1ccc(Cc2ccncc2)cc1 | -1.5% (inactive)
